Records with an inconclusive call do not appear. A call without a number means that no potency is given here. A structure can be active in one record and inactive in another. Active and inactive are the calls of the source. Unless noted, calls come from the whole dose curve; as a rule, active = well fitted curve in the direction sought with a large enough effect; inconclusive = small, poorly fitted or top-dose-only effect, or another doubt; inactive = no such curve, though single readings can be large; an effect the other way counts as inactive or inconclusive.
Tests used:
[1] = qHTS for Inhibitors of Plasmodium falciparum (DD2) proliferation (AID 504314);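 note: parasite DNA measured by SYBR Green fluorescence after red cell lysis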
Method in brief: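 Fluorescence read-out (ex 485/em 535 nm) of SYBR Green-stained parasite DNA quantifies intraerythrocytic growth. Cultures at 0.3% parasitemia and 2.5% hematocrit were treated for 72 h; data normalized to DMSO and 0.29 uM artemisinin wells.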

[2] = qHTS for Inhibitors of Plasmodium falciparum (GB4) proliferation (AID 504315); note: nearly all actives have a fitted effect of over 50% in size
Method in brief: (§1)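 Erythrocytes infected with P. falciparum line (0.3% parasitemia, 2.5% hematocrit final) incubated with compounds 72 h at 37 °C, 5% CO2; SYBR Green lysis buffer added, fluorescence read next day. Normalized to 0.29 uM artemisinin and DMSO.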

[3] = qHTS for Inhibitors of Plasmodium falciparum (7G8) proliferation (AID 504316); note: nearly all actives have a fitted effect of over 65% in size; note: potency is the fitted concentration of half-maximal effect
Method in brief: as §1

[4] = qHTS for Inhibitors of Plasmodium falciparum (HB3) proliferation (AID 504318); note: nearly all actives have a fitted effect of over 60% in size
Method in brief: as §1

[5] = qHTS for Inhibitors of Plasmodium falciparum (CP250) proliferation (AID 504320)
Method in brief: as §1

[6] = target: Atrial natriuretic peptide receptor 1 (Homo sapiens) (UniProt P16066); test: Natriuretic polypeptide receptor (hNpr1) antagonism - Pilot CMLD screen (AID 1347052; calls by dose curve;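 note: cGMP level read as GloSensor luciferase luminescence after agonist stimulation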; note: potency is the fitted concentration of half-maximal effect)
Chain of Atrial natriuretic peptide receptor 1 (Homo sapiens) (P16066 whole entry, looked up): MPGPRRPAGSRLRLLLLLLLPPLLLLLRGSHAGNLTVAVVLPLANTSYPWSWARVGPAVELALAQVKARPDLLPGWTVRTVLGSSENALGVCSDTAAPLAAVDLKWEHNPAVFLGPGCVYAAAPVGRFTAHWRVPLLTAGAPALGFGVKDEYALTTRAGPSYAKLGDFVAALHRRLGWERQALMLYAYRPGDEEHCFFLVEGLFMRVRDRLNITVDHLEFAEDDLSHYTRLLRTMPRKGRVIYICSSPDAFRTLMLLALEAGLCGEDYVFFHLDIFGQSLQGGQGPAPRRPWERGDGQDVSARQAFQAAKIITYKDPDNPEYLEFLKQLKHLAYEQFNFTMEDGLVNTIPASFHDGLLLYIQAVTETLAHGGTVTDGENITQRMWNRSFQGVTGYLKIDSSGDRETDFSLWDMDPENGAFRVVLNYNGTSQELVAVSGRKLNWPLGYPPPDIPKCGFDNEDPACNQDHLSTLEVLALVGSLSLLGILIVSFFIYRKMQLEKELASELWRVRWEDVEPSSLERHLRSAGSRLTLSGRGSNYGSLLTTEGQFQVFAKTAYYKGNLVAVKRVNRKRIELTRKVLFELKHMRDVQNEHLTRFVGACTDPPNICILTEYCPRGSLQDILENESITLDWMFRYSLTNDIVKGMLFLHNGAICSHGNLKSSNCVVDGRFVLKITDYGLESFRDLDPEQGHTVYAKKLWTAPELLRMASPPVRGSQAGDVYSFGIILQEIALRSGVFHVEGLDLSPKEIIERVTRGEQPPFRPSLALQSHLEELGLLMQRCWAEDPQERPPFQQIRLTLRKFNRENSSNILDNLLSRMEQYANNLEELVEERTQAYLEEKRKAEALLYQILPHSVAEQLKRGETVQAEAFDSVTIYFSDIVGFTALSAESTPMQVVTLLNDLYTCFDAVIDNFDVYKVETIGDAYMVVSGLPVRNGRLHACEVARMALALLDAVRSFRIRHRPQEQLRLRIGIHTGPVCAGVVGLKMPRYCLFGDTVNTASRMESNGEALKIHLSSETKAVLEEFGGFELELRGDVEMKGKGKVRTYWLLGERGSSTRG

| Structure (SMILES) | Potency [1] | Potency [2] | Potency [3] | Potency [4] | Potency [5] | Potency [6] | activity, negative = inhibition [1] |
| --- | --- | --- | --- | --- | --- | --- | --- |
| CCN1C(=O)N[C@@H](c2ccccc2)[C@H](C(=O)OC)[C@H]1C | inactive | inactive | inactive | inactive | inactive | inactive | – |
| C=CCOC(=O)C(C(C)=O)[C@@H](NC(=O)OC)c1ccco1 (stereo partly drawn) | inactive | inactive | inactive | inactive | inactive | inactive | – |
| CC(=O)OC[C@H]1O[C@H](C#CC(C)(C)C)C=C[C@H]1OC(C)=O | inactive | inactive | inactive | inactive | inactive | inactive | – |
| C=CCN1c2ccccc2[C@]23C[C@@H](C(=O)OC)N(C(=O)Nc4ccc(C(F)(F)F)cc4)C2=NC(C(=O)OC)=C(C(=O)OC)[C@H]13 | inactive | inactive | inactive | inactive | inactive | inactive | – |
| O=C1CCCC=C1C(O)CCOCc1ccccc1 (stereo not drawn) | inactive | inactive | inactive | inactive | inactive | inactive | – |
| C=CCN1C(=O)[C@@]2(CC(C)=CC[C@@H](C)O2)c2ccccc21 | inactive | inactive | inactive | inactive | inactive | inactive | – |
| CC1(OC(=O)C2CCCC2)C(=O)C=C2C=C(c3ccc(C#N)cc3)OC=C2C1=O (stereo not drawn) | inactive | inactive | inactive | inactive | inactive | inactive | – |
| CC(C)=NOCc1ccc(-c2cn([C@@H]3COC[C@@H]3O)nn2)cc1 | inactive | inactive | inactive | inactive | inactive | inactive | – |
| CC(C)[C@@H](OCc1ccccc1)[C@H](C)C=NO[C@H](C)c1cn([C@@H]2COC[C@@H]2O)nn1 | inactive | inactive | inactive | inactive | inactive | inactive | – |
| C=CCOC(=O)C1=C(C)N(CC)C(=O)NC1c1ccccc1 (stereo not drawn) | inactive | inactive | inactive | inactive | inactive | inactive | – |
| C[C@@H]1C=CCCO[C@]12C(=O)N(Cc1ccccc1C(F)(F)F)c1ccccc12 | inactive | inactive | inactive | inactive | inactive | inactive | – |
| C=CCOC(=O)N[C@@H](CCc1ccccc1)C(C(C)=O)C(C)=O | inactive | inactive | inactive | inactive | inactive | inactive | – |
| Cc1ccc(C(O)C2=CCCC2=O)cc1 (stereo not drawn) | inactive | inactive | inactive | inactive | inactive | inactive | – |
| CC#CCN1C(=O)NC(c2ccccc2)C(C(=O)OCC)=C1c1ccccc1 (stereo not drawn) | inactive | inactive | inactive | inactive | inactive | inactive | – |
| O=C1OCCC=C1C(O)CCc1ccccc1 (stereo not drawn) | inactive | inactive | inactive | inactive | inactive | inactive | – |
| COC(=O)C(C(=O)OC)C1c2ccccc2C=C(C2CC2)N1C(=O)OC (stereo not drawn) | inactive | inactive | inactive | inactive | inactive | 531 nM (active) and inactive | – |
| CC(=O)OC[C@H]1O[C@H](CC=NOCC[C@@H]2C=C[C@@H](OC(C)=O)[C@@H](COC(C)=O)O2)C=C[C@@H]1OC(C)=O | inactive | inactive | inactive | inactive | inactive | inactive | – |
| CC1(OC(=O)CCc2ccccc2)C(=O)C=C2C=C(C3CC3)OC=C2C1=O (stereo not drawn) | inactive | inactive | inactive | inactive | inactive | inactive | – |
| COCCN1C(=O)NC(c2cccc(F)c2)C(C(C)=O)=C1C (stereo not drawn) | inactive | inactive | inactive | inactive | inactive | inactive | – |
| C=CCC12OC3(OC)CC1[C@H](C)[C@@H](c1ccccc1)C2[C@@]3(C)O (stereo partly drawn) | inactive | inactive | inactive | inactive | inactive | inactive | – |
| O=C(Oc1ccccc1)[C@H]1O[C@H]1c1ccccc1 | inactive | inactive | inactive | inactive | inactive | inactive | – |
| COc1ccc2c(c1)O[C@H](c1ccc3c(c1)OCO3)[C@@H](OC(=O)NCCOc1ccccc1)C2=O | inactive | inactive | inactive | inactive | inactive | inactive | – |
| C=CCN(C)C1=NC(c2ccccc2)C(C(=O)OC)=C(C)N1CCOC (stereo not drawn) | inactive | inactive | inactive | inactive | inactive | inactive | – |
| COC(=O)CC=C[C@@H](C)[C@H](NC(=O)OCC(Cl)(Cl)Cl)c1ccccc1 | inactive | inactive | inactive | inactive | inactive | inactive | – |
| COC(=O)CC1=CO[C@@H](O)[C@@H]2C(CO)=CC[C@@H]12 | inactive | inactive | inactive | inactive | inactive | inactive | – |
| C=CCOC(=O)N[C@H](c1ccc2ccccc2c1)[C@H](C)C=CCC(=O)OC | inactive | inactive | inactive | inactive | inactive | inactive | – |
| CC(C)[C@@H](OCc1ccccc1)[C@H](C)C=NOC[C@@H](O)COCc1ccco1 | inactive | inactive | inactive | inactive | inactive | inactive | – |

| Structure (SMILES) | Potency [1] | Potency [2] | Potency [3] | Potency [4] | Potency [5] | Potency [6] | activity, negative = inhibition [1] |
| --- | --- | --- | --- | --- | --- | --- | --- |
| COC(=O)C1=C(C)N(Cc2ccco2)C(=O)NC1c1ccco1 (stereo not drawn) | inactive | inactive | inactive | inactive | inactive | inactive | – |
| C[C@@H]1C=CCCO[C@]12C(=O)N(Cc1ccc(Br)cc1)c1cccc(Br)c12 | inactive | inactive | inactive | inactive | inactive | inactive | – |
| O=C(NN=C1C[C@@H](O)[C@H](O)[C@H]2[C@@H]3C(=O)N(C[C@@H]4CCCO4)C(=O)[C@@H]3CC[C@@H]12)OCc1ccccc1 | inactive | inactive | inactive | inactive | inactive | inactive | – |
| C#C[C@@H]1C=C[C@H](Oc2ccc(OC)cc2)[C@H](CO)O1 | inactive | inactive | inactive | inactive | inactive | inactive | – |
| CCN1C(=O)[C@@H]2[C@H]3[C@H](O)[C@H](O)CC(=NO[C@@H]4O[C@H](COC(C)=O)[C@@H](OC(C)=O)[C@H](OC(C)=O)[C@@H]4OC(C)=O)[C@@H]3CC[C@H]2C1=O | inactive | inactive | inactive | inactive | inactive | inactive | – |
| C=CCCN1C(=O)NC(c2ccccc2)C(C(=O)OC)=C1C (stereo not drawn) | inactive | inactive | inactive | inactive | inactive | inactive | – |
| COC(=O)[C@H]1[C@H](C)[C@@]2(O)c3ccccc3N(C)[C@@]1(C)[C@H]2O | inactive | inactive | inactive | inactive | inactive | inactive | – |
| CC[C@H](C)[C@@H](NC(=O)O[C@H]1C(=O)c2cc(OC)ccc2O[C@@H]1c1ccc(OC)c(Br)c1)C(=O)OC | inactive | inactive | inactive | inactive | inactive | inactive | – |
| CCN1C(=O)NC(c2ccco2)C(C(C)=O)=C1C (stereo not drawn) | inactive | inactive | inactive | inactive | inactive | inactive | – |
| COC(=O)CC=C1c2ccc(F)cc2[C@@H](OC)[C@@H]1C | inactive | inactive | inactive | inactive | inactive | inactive | – |
| O=C1[C@@H]2[C@H]3[C@H](O)[C@H](O)CC(=NOC[C@@H](O)COCc4ccco4)[C@H]3CC[C@H]2C(=O)N1c1ccc(F)cc1F | inactive | inactive | inactive | inactive | inactive | inactive | – |
| O=S(=O)(CCc1ccccc1)c1ccccc1 | inactive | inactive | inactive | inactive | inactive | inactive | – |
| COC(=O)[C@@H](O)CC[C@@H](C)Cc1c(OC)c(OC)c(C)c(OC)c1OC | inactive | inactive | inactive | inactive | inactive | inactive | – |
| COC(=O)N(C=Cc1ccc(OC)cc1)CCc1ccc(OC)c(OC)c1 | inactive | inactive | inactive | inactive | inactive | inactive | – |
| COC(=O)C1=C(C(=O)OC)[C@@H]2Nc3ccccc3[C@@]23C[C@@H](C(=O)OC)N(C(=O)NCCBr)C3=N1 | inactive | inactive | 1900 nM (active) | inactive | inactive | inactive | – |
| C[C@@H]1C(c2ccccc2)CC(=O)C(=O)C[C@@H]1C(=O)N1CCCC1 (stereo partly drawn) | inactive | inactive | inactive | inactive | inactive | inactive | – |
| C[C@H]1Cc2c(COc3ccccc3)nc3c(c2CO1)CN(C(=O)c1cccnc1)CC3 | – | inactive | inactive | inactive | inactive | inactive | 0.654% [at 1.12 µM] (inactive) |
| CCN1C(=O)[C@@H]2[C@H]3[C@H](O)[C@H](O)CC(=NO[C@H](C)c4cn([C@@H]5COC[C@@H]5O)nn4)[C@@H]3CC[C@H]2C1=O | inactive | inactive | inactive | inactive | inactive | inactive | – |
| CN1c2ccccc2[C@@]2(O)C(=O)[C@@]1(C)[C@@H]1C=CCC[C@H]12 | inactive | inactive | inactive | inactive | inactive | inactive | – |
| C=CCN1C=C2C(=O)C(C)(OC(=O)c3ccc(OC)cc3)C(=O)C(c3ccco3)=C2C=C1CCCC (stereo not drawn) | inactive | inactive | inactive | inactive | inactive | inactive | – |
| COC(=O)[C@H]1[C@@H](c2ccccc2)NC(=O)N(Cc2ccccc2)[C@@H]1C | inactive | inactive | inactive | inactive | inactive | inactive | – |
| O=C1CCCC=C1C(CCc1ccccc1)OC(=O)c1ccc(Br)cc1 (stereo not drawn) | inactive | inactive | inactive | inactive | inactive | inactive | – |
| C=CCOC(=O)C(C(C)=O)[C@@H](NC(=O)OC)c1cccc(F)c1 (stereo partly drawn) | inactive | inactive | inactive | inactive | inactive | inactive | – |
| COC(=O)NC(CCc1ccccc1)C(C(=O)OC)C(=O)OC (stereo not drawn) | inactive | inactive | inactive | inactive | inactive | inactive | – |
| COC(=O)[C@H](COC(C)(C)C)NC(=O)O[C@H]1C(=O)c2ccc(OC)cc2O[C@@H]1c1ccc2c(c1)OCO2 | inactive | inactive | inactive | inactive | inactive | inactive | – |
| CO[C@@H]1c2cc(F)ccc2C(=CCCOC(=O)CC=Cc2ccccc2)[C@H]1C | inactive | inactive | inactive | inactive | inactive | inactive | – |

— PubChem BioAssay (NCATS)
